Drawing on PubChem BioAssay AID463173 (ICCB-Longwood Screening Facility, Harvard Medical School, 2010), this text covers survival for 66 compounds.

Each structure is given as a SMILES string. The whole screen tested about 52,000 compounds, of which about 4,300 (8.3%) were called active. The sample as a whole holds a higher share of actives than the screen did. A number with no mark means an inactive call. Cut-off read from the data, not from the text of the source: active = survival mostly below about 52% (no sharp cut-off); inactive = mostly above about 56%.

The subject of this experiment is DeltatarO mutant. Description: S. aureus survival, RN4220 and DeltatarO strains – OD600, teichoic acid synthesis inhibitors, primary screen (AID 463173). The conditions noted are these: S. aureus RN4220 wild type/DeltatarO growth, OD600, 18 h, stronger effect = lower value, screened at 18.75 µg/mL (by protocol).
Turning to `CCCSc1ncc(Cl)c(C(=O)N(Cc2ccc(Cl)cc2)Cc2ccco2)n1`, the survival was 39% (active).

With `O=C(NC1CC(=O)N(c2ccc(Cl)cc2)C1)c1cccs1` (stereo unspecified), the survival was 71%.

On to `O=C(Cn1cnc2scc(-c3ccccc3)c2c1=O)NCc1ccco1`, for which the survival is 60%.

Consider `COc1ccc(C(=O)Nc2ccc3nc4c(c(Nc5ccc(OC)c(OC)c5)c3c2)CCCC4)c(OC)c1`, for which the survival was 87%.

Turning to `CC(=O)Nc1ccc(/C=C/c2noc(-c3ccccc3O)n2)cc1`, the survival was 75%.

`O=C(CNC(=O)c1ccc(Cl)cc1)OCc1cc(=O)n2nc(C3CCCCC3)sc2n1`: the survival was 90%.

Regarding `CCOCCCn1c(SCC(=O)Nc2ccccc2CC)nc2ccccc2c1=O`, the survival was 80%.

Take `CN(C)S(=O)(=O)Nc1ccc(-c2cn3ccsc3n2)cc1`: the survival was 55%.

As for `Cc1ccc2nc(-c3ccc(Cl)c(NC(=O)c4ccc(Br)o4)c3)oc2c1`, the survival was 48%.

As for `CCc1ccc(CNC(=O)c2cc3c(=O)n(CC)c4ccccc4c3s2)cc1`, the survival was 51%.

As to `Cc1cc2nc(-c3ccc(OCc4ccccc4F)cc3)cc(C(F)(F)F)n2n1`, the survival was 45% (active).

As for `COc1ccc(Cl)cc1NC(=O)Cn1c(=O)c(-c2ccccc2NC(C)=O)nc2ccccc21`, the survival is 103%.

Consider `COC(=O)c1c(NC(=O)c2cc(=O)c3ccc(C)c(C)c3o2)sc2c1CCCC2`, for which the survival was 84%.

In the case of `CCCN(Cc1cccs1)C(=O)Nc1ccc(F)c(Cl)c1`, the survival is 58%.

Consider `COc1ccccc1CNC(=O)Cn1c(=O)ccc2cc(S(=O)(=O)N3CCCC3)ccc21`, for which the survival is 69%.

On to `O=C(Nc1ccc2nc(-c3ccccc3)[nH]c2c1)c1ccco1`, for which the survival was 1% (active).

Turning to `Cc1oc2ncn(CC(C)C)c(=O)c2c1C(=O)Nc1cc(F)ccc1F`, the survival is 65%.

Consider `Cc1cc(C)c(Cn2c3ccccc3c3cnn(CC(=O)N4CCCCC4)c(=O)c32)c(C)c1`, for which the survival is 126%.

Regarding `Cc1cccc(OC(=O)CSc2nnc(-c3ccc4c(c3)OCO4)o2)c1C`, the survival is 72%.

On to `Cc1c(Cl)cccc1Nc1sc(C(=O)c2ccccc2)c(N)c1S(=O)(=O)c1ccccc1`, for which the survival is 71%.

Turning to `Cc1ccc(-n2nc(CO)c(C(=O)NC(C)CCCc3ccccc3)n2)cc1C` (stereo unspecified), the survival is 94%.

Take `Cc1ccc(NC(=O)c2cnc(SCC(=O)N3CCCc4ccccc43)n(C)c2=O)cc1C`: the survival is 85%.

For the compound `O=C(N/N=C/c1ccc(F)cc1)c1ccc(NC(=O)C2CC2)cc1`, the survival is 105%.

On to `CCOc1ccc(OCc2ccc(C(=O)Nc3cc(OC)c(OC)c(OC)c3)o2)cc1`, for which the survival was 54% (active).

For `CCOC(=O)Cn1c2[n+](c3ccccc31)CC(O)CS2` (stereo unspecified), the survival was 72%.

`CCOC(=O)c1noc2ncn(CC(=O)Nc3cc(Cl)ccc3OC)c(=O)c12`: the survival was 92%.

Take `Cc1cc(C(=O)NCC(=O)O)c(C)o1`: the survival was 76%.

For the compound `COc1ccc(N2CCN(CC(O)COc3ccc(C(C)C)c(C)c3)CC2)cc1` (stereo unspecified), the survival is 66%.

Take `O=C(Nc1c(C(=O)Nc2cccc(F)c2)oc2ccccc12)c1cc2ccccc2o1`: the survival was 35% (active).

Consider `COc1ccc(C(=O)Nc2cc3cc(Cl)ccc3oc2=O)cc1OC`, for which the survival was 73%.

Consider `CCOC(=O)c1cc2c(=O)n3ccccc3nc2n(CCOC)c1=NC(=O)c1cc2ccccc2o1`, for which the survival was 58%.

Turning to `CC(C)CCNC(=O)Nc1ccc2c(c1)N(C)C(=O)c1ccccc1S2`, the survival was 89%.

Consider `COc1ccc2c(Sc3ccc(Cl)cc3)c(C(=O)N3CCC(C)CC3)[nH]c2c1`, for which the survival was 64%.

With `Cc1ccc(Cl)cc1-n1nnc(-c2nc(-c3ccc4c(c3)OCO4)no2)c1C`, the survival was 122%.

In the case of `CCC(=O)C1=C(c2cccc([N+](=O)[O-])c2)N(C(=O)CC)n2c(nnc2C2CCCCC2)S1`, the survival was 91%.

`CCS(=O)(=O)c1ncc(Cl)c(C(=O)Nc2ccc(S(=O)(=O)N(C)c3ccccc3)cc2)n1`: the survival was 0% (active).

With `Cc1cc(N2CCN(c3ccc(F)cc3)CC2)n2cnnc2n1`, the survival was 79%.

With `COc1ccc(C)cc1NC(=O)C(=O)NCCc1csc2nc(-c3ccccc3F)nn12`, the survival is 72%.

For `Cc1cc(O)c2c(C)c(CC(=O)NCc3ccccc3Cl)c(=O)oc2c1`, the survival was 62%.

Consider `COc1cc(C2c3c(-c4ccccc4O)n[nH]c3C(=O)N2Cc2ccncc2)ccc1O` (stereo unspecified), for which the survival is 90%.

With `CCN1c2ccccc2-c2nc(SCC(=O)NCc3ccc(Cl)cc3)ncc2S1(=O)=O`, the survival was 46% (active).

Regarding `CCc1cccc(-n2c(C)nc3c(cnn3-c3ccc(Cl)cc3)c2=O)c1`, the survival was -1% (active).

Regarding `COc1ccccc1C(=O)n1nc(-c2ccco2)nc1NCc1ccc(Cl)cc1`, the survival is 54%.

Consider `COc1ccc(C(C(=O)NC2CCCC2)N(Cc2ccc(C)cc2)C(=O)c2ccn[nH]2)cc1OC` (stereo unspecified), for which the survival is 104%.

As to `CN(Cc1ccccc1)c1ncnc2c1nnn2C`, the survival was 72%.

In the case of `COc1cccc(CN(CCO)Cc2ccccc2)c1OC`, the survival is 91%.

Consider `Cc1ccc(Cn2c3ccccc3c3cnn(CC(=O)N4CCCCCC4)c(=O)c32)cc1`, for which the survival is 19% (active).

Consider `COc1ccccc1CNC(=O)c1sc2nc3n(c(=O)c2c1C)CCC3`, for which the survival was 103%.

For the compound `CC(C(=O)Nc1ccc(OC(F)(F)F)cc1)N1Cc2ccccc2C1=O` (stereo unspecified), the survival was 20% (active).

Take `CCCCNC(=O)c1ccc2c(c1)NC(=O)C(CS(=O)(=O)Cc1ccc(F)cc1Cl)N2` (stereo unspecified): the survival is 74%.

Consider `CCc1ccc2[nH]c(=O)c(C(c3nnnn3C(C)(C)C)N3CCc4ccccc43)cc2c1` (stereo unspecified), for which the survival is 96%.

In the case of `CC1(C)CC(N=Cc2c(O)[nH]c(=O)[nH]c2=O)CC(C)(C)N1`, the survival is 85%.

For `COc1ccc(NC(=O)c2ccco2)cc1NC(=O)C(C)Oc1ccc(Cl)cc1Cl` (stereo unspecified), the survival was 28% (active).

In the case of `CCOc1ccc(C2C(C(=O)Nc3ccc(C)cc3C)=C(C)Nc3c(C(=O)Nc4ccc(C)cc4)cnn32)cc1OC` (stereo unspecified), the survival is 94%.

In the case of `CCc1ccc(-n2c(=O)c3ccccc3n(CC(=O)NCCc3ccc(OC)c(OC)c3)c2=O)cc1`, the survival was 91%.

With `CCOc1ccc(NC(=O)CSc2nc3nc(C)c(Cc4ccccc4)c(C)n3n2)cc1`, the survival is 89%.

On to `CCOC(=O)COc1ccccc1C1C(C(=O)OC)=C(C)NC2=C1C(=O)c1ccccc12` (stereo unspecified), for which the survival was 39% (active).

As to `CCCCOc1ccc(C2C(=O)N(C3CCCCC3)CC(=O)N2CCCC)cc1` (stereo unspecified), the survival is 89%.

In the case of `O=C(CSc1nc2c(oc3ccccc32)c(=O)n1-c1ccccc1)Nc1ccc(F)c(Cl)c1`, the survival was 86%.

`CCC1Oc2ccccc2N(CC(=O)NCc2ccccc2)C1=O` (stereo unspecified): the survival is -1% (active).

Take `CC(C)(C)OC(=O)N1CC2C(C1)C2NC(=O)c1nsc(Cl)c1Cl` (stereo unspecified): the survival was 82%.

Consider `Cc1cc2oc(C(=O)Nc3c(C)n(C)n(-c4ccccc4)c3=O)cc(=O)c2cc1C`, for which the survival is 78%.

Regarding `Cn1c(=O)n(C)c2cc(NS(=O)(=O)c3ccccc3)c(NCc3ccccc3)cc21`, the survival was 68%.

For the compound `COc1cc(Cl)c(S(=O)(=O)N2CCN(c3c(C)cccc3C)CC2)cc1Cl`, the survival is 69%.

As to `Cc1ccc(N2CC(NC(=O)c3ccc(Br)o3)CC2=O)cc1C` (stereo unspecified), the survival is 37% (active).

`Cc1ccc(C(=O)c2cn(Cc3c(F)cccc3Cl)c3nc(C)ccc3c2=O)cc1`: the survival was 62%.
